Experimental data as given in PubChem BioAssay (NCATS).
Records with an inconclusive call do not appear. Values without a mark were called inactive. Activity calls are given as the source filed them. The call rests on the fitted dose curve; in most records, active means well fitted inhibition curve with a large enough effect; inconclusive means small, poorly fitted or top-dose-only effect; inactive means flat fitted curve, though single readings scatter.

Molecular target: Calcium and integrin-binding protein 1 (Homo sapiens) (UniProt Q99828)
Sequence (Q99828 whole entry, looked up): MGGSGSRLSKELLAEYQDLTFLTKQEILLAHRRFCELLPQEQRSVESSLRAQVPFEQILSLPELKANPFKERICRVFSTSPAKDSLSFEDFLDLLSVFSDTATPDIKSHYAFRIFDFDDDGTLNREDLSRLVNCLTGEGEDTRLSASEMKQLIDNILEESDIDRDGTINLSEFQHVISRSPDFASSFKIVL
Assay: Primary qHTS for Identification of Calcium Integrin Binding Protein 1 (CIB1) Competitor (AID 1508620); further: top concentration of the series differs between compounds
Conditions: CIB1-GST / FITC-alphaIIb peptide fluorescence polarization; series mostly up to 114 µM; activity change, negative = inhibition: at the top concentration
Outline: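 Fluorescence polarization competition: GST-tagged CIB1 (1 uM final) preincubated with compound 15 min at room temperature, then FITC-labelled alphaIIb peptide (100 nM final) added. After 15 min at room temperature, polarization read at Ex 480/Em 540.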
On the % scale 0 is the no-effect control and ±100 the full control effect.

SMILES	activity change, negative = inhibition	Potency
CC(=O)Nc1sc2c(c1-c1ccc(C(N)=O)cc1)CCNC2	-3.23%	–
CC1=C(C(=O)Nc2nnc(-c3ccccc3)s2)C(c2nn(C)cc2Cl)N=C(Nc2nc3ccccc3o2)N1 (stereo not given)	0.983%	–
Oc1c(C(Nc2ccccn2)c2ccccc2)cc(Cl)c2cccnc12 (stereo not given)	–	inactive
Cc1ccc(-c2ccc(=O)n(CC(=O)N(C)CCN(C)C)n2)cc1	2.97%	–
Cn1c2ccsc2c2cnn(Cc3ccc(F)cc3)c(=O)c21	0.241%	–
O=C(C1CCN(c2nc(-c3ccc(Br)cc3)cs2)CC1)N1CCOCC1	4.07%	–
O=C(c1ccc2c(c1)ncn2-c1ccc(Cl)cc1)N1CCCCC1	-5.06%	–
COc1ccc(C2Nc3ccccc3C(=O)N2Cc2ccccc2)cc1Oc1ccc(NC(C)=O)cc1 (stereo not given)	6.85%	–
NNC(=O)C(C(=O)OCc1ccccc1)c1ccccc1 (stereo not given)	-5.23%	–
O=C(O)c1ccc(-c2nn3c(=O)cc(N4CCNCC4)nc3s2)cc1	-0.465%	–
COc1ccc(CN(Cc2ccccc2)C(=O)c2ccccc2)cc1COc1ccc(NC(C)=O)cc1	0.803%	–
CCn1cnc2c(Nc3ccc(Cc4cccnc4)cc3)nc(C#N)nc21	1.29%	–
CC(=O)NC(c1cc(Cl)c2cccnc2c1O)C(C)C (stereo not given)	-13%	–
COC(=O)c1ccc(Cn2ncc3c4sc(C)cc4n(C)c3c2=O)cc1	2.73%	–
O=S(=O)(c1ccc2c(c1)OCCO2)N1CCN(S(=O)(=O)c2ccccc2OC(F)(F)F)CC1	-5.46%	–
N#Cc1ccccc1-c1csc(N2CCC(C(N)=O)CC2)n1	-5.27%	–
Cc1nc(-c2ccc([S+](=O)([O-])N3CCN([S+](=O)([O-])c4c(F)cccc4F)CC3)s2)cs1	-4.39%	–
Cc1cnc(-c2ccccc2C(C)C)nc1NCc1ccc(C(N)=O)cc1	2.75%	–
O=C(Nc1ccc(F)c(C(F)(F)F)c1)Nc1nc(-c2ccncc2)cs1	0.887%	–
Cc1cc2c(s1)c1cnn(Cc3c(F)cccc3Cl)c(=O)c1n2C	-0.0531%	–

SMILES	activity change, negative = inhibition	Potency
O=C(CCCCSc1nnc(-c2cccc3ccccc23)o1)Oc1ccc(F)cc1	6.14%	–
COc1ccc(-c2ccc(NC(=O)c3cccs3)cn2)cc1	0.114%	–
O=C(OCC#CCSc1nnc(-c2cccc3ccccc23)o1)c1ccc(F)cc1	2.25%	–
COc1ccc(C2Nc3ccccc3C(=O)N2Cc2ccco2)cc1CSc1c(C)cccc1C (stereo not given)	-4.02%	–
Nc1nc(NCc2ccc(-c3ccnc(C(F)(F)F)c3)cc2)c2ccccc2n1	26.1%	–
CCOc1ccc(C(=O)Nc2ccc(-c3nc4ccccc4o3)cc2)cc1[N+](=O)[O-]	9.93%	–
COc1ccc(C2c3c(n(CCCc4ccccc4)cnc3=N)Oc3ccc4ccccc4c32)cc1OC (stereo not given)	1.98%	–
O=C1CCCC2=C1C(c1[nH]ncc1Cl)NC(=NCc1ncc[nH]1)N2 (stereo not given)	-3.83%	–
CCc1ccc(-c2nn3c(C)nnc3s2)cc1NC(=O)c1ccc(-c2cccc(Cl)c2)o1	1.45%	–
O=C1CCCC2=C1C(c1cnccc1C(F)(F)F)N=C(Nc1nc3ccccc3o1)N2 (stereo not given)	-3.02%	–
CN(C)CC(=O)NC1CCCc2c1cnn2-c1ccc(F)cc1F (stereo not given)	0.923%	–
COc1ccc(C2=Nn3c(nnc3-c3cccc(OC)c3OC)SC2)c(OC)c1	1.79%	–
CC(=O)Nc1cccc(S(=O)(=O)N2CCCN(S(=O)(=O)c3ccc4c(c3)OCCO4)CC2)c1	-5.67%	–
COC(=O)c1ccc2c(c1)S(=O)(=O)NC2=O	2.15%	–
CC(C)(C)[C@H](NC(=O)c1ccc(N)c(Cl)c1)C(=O)N1CCC[C@H]1C(=O)N[C@H](C#N)Cc1nn[nH]n1	-9%	–
COc1cc(OC)c(C(CC(=O)N2CC(C)CC(C)C2)c2ccc3c(c2)OCO3)c(OCC(N)=O)c1 (stereo not given)	-2.25% [at 228 µM]	–
S=C(NCCCc1cnc[nH]1)NCCCN(Cc1ccc(Cl)c(Cl)c1)c1ccccn1	-7.7%	–
c1nc(NCCCN2CCCCC2)c2cc(-c3ccc4c(c3)OCO4)ccc2n1	3.06%	–
Cc1cc2c(s1)c1cnn(Cc3c(F)cccc3F)c(=O)c1n2C	1.81%	–
COc1cccc(C2c3c(ncn(-c4ccc(C#N)cc4)c3=N)Oc3ccc4ccccc4c32)c1 (stereo not given)	10.1%	–
